Bioassay records from PubChem.
YB-1 expression = inhibitors of YB-1 gene expression, primary screen, cell-based, fluorescence; U2OS, qRT-PCR YB-1 vs CDIP delta delta Cp, 16 h; active compounds read high; zero = DMSO, each unit about twofold; delta delta Cp (YB-1 minus CDIP) (test concentration not listed); 30,000 tested, 0.37% active;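 active = delta delta Cp rounded down to an integer at or above 3, about 3 SD of DMSO wells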;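 also: higher means less YB-1 transcript or more CDIP transcript relative to DMSO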
ROS inducer = ROS inducers in U2OS cancer cells, primary screen, cell-based, H2DCF-DA fluorescence | U2OS ROS induction | ROS induction (% of piperlongumine), % at 10 µM | 46,000 tested, 2% active | AID 624156, 2012; in the data active = ROS induction above about 79%, passing the limit was not always enough;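 also: 0% = DMSO vehicle median and 100% = reference compound median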
* marks the source's active call; other numbers are inactive results. Only some compounds are listed: those with a hit (about 2.3% of all), similar ones and a draw of the others.

Screening CNS(=O)(=O)c1ccc(C)c(-c2nnc3c4ccccc4c(C)nn23)c1 returned ROS inducer 15.
`Cc1nc2c(cnn2-c2ccccc2)c(=O)n1NC(=O)Nc1ccc(Cl)c(Cl)c1` gave YB-1 expression 9.9* and ROS inducer 25.
For Cc1ccc(S(=O)(=O)NC(=O)NCC2CCN(C(=O)OC(C)(C)C)CC2)cc1 the results were ROS inducer 1.
`C[C@H](CO)N1C[C@H](C)[C@H](CN(C)S(=O)(=O)c2ccc(F)cc2)Oc2ccc(NC(=O)Nc3ccc(F)cc3)cc2CC1=O` gave YB-1 expression 0.76 and ROS inducer -4.
COc1cc(O)c2c(=O)c(OC)c(-c3ccc(OC)c(OC)c3)oc2c1 was read as YB-1 expression 0.18 and ROS inducer 59.
C[C@@H]1CN([C@@H](C)CO)C(=O)c2cc(NC(=O)Cc3ccccc3)ccc2O[C@H]1CN(C)Cc1ccccc1 was read as YB-1 expression -0.12 and ROS inducer -5.
`CCOC(=O)c1ccc(NC(=O)Cn2c(=O)oc3ccccc32)cc1` gave ROS inducer -21.
CCCNC(=O)c1cc(=O)n(Cc2ccc(C)cc2)c2ccccc12 was read as ROS inducer -7.
For Cc1ccc(S(=O)(=O)N(C)CC(=O)Nc2cc(Cl)ccc2Oc2ccccc2)cc1 the results were ROS inducer 90*.
Screening C[C@@H]1CN([C@H](C)CO)C(=O)Cc2cc(NC(=O)c3ccncc3)ccc2O[C@H]1CN(C)Cc1ccc(Oc2ccccc2)cc1 returned YB-1 expression -0.0039 and ROS inducer 127*.
Screening CC(C)(C)c1ccc(-c2nnc(-c3ccccc3NC(=O)/C=C\C(=O)O)o2)cc1 returned ROS inducer 80*.
For Cc1oc2cc(OC(C)C)ccc2c(=O)c1-c1ccc2c(c1)OCCO2 the results were YB-1 expression 6.9* and ROS inducer 18.
Screening C[C@@H]1CCCCO[C@H](CN(C)S(=O)(=O)c2ccc(F)cc2)[C@@H](C)CN([C@H](C)CO)C(=O)c2cc(NC(=O)Nc3ccc(F)cc3)ccc2O1 returned YB-1 expression -0.13 and ROS inducer 54.
O=C(NO)c1cccc(C(=O)N/N=C/c2cc(O)ccc2O)c1 was read as YB-1 expression -1.1 and ROS inducer 107*.
Screening COc1ccc(/C=C/C(=O)O[C@H]2[C@H](O[C@H]3[C@@H]4C=CO[C@@H](O[C@@H]5O[C@H](CO)[C@@H](O)[C@H](O)[C@H]5O)[C@@H]4[C@@]4(CO)O[C@@H]34)O[C@@H](C)[C@H](O)[C@H]2OC(C)=O)cc1 returned YB-1 expression 10* and ROS inducer -9.
C[C@@H]1CCCCO[C@@H](CN(C)C)[C@@H](C)CN([C@H](C)CO)C(=O)c2cc(NS(=O)(=O)c3ccc(F)cc3)ccc2O1 was read as YB-1 expression 0.19 and ROS inducer -5.
O=C1/C(=C/c2ccc(O)cc2)SC(=S)N1CCc1ccccc1 was read as YB-1 expression -1.1 and ROS inducer 127*.
Screening C[C@H](CO)N1C[C@H](C)[C@H](CN(C)C(=O)Nc2ccccc2)Oc2ccc(NC(=O)Cc3ccccc3)cc2CC1=O returned YB-1 expression 4.6* and ROS inducer -2.
`O=C1Nc2ccccc2S/C1=C\C(=O)N1CCN(c2ccccc2)CC1` gave ROS inducer -10.
`FC(F)(F)c1ccc(-c2noc(-c3ccco3)n2)cc1` gave ROS inducer 11.
For COC(=O)C(CC#Cc1ccc2c(c1)[C@]1(C(=O)N2)[C@H](C(=O)N2CCc3cc(OC)c(OC)cc3C2)[C@H]2C(=O)O[C@H](c3ccccc3)[C@H](c3ccccc3)N2[C@@H]1c1ccccc1OCCO)C(=O)OC the results were YB-1 expression 0.05 and ROS inducer 24.
For Cc1cccc(N(C)S(=O)(=O)c2ccc3c(c2)OCC(=O)N3)c1 the results were ROS inducer -1.
For CCOC(=O)Cn1cnc2c(nnn2-c2ccc(C)cc2)c1=O the results were ROS inducer -7.
Screening COc1ccc(/C=C/C(=O)O[C@@H]2[C@@H](O)[C@H](C)O[C@@H](O[C@H]3[C@@H]4C=CO[C@@H](O[C@H]5O[C@@H](CO)[C@H](O)[C@@H](O)[C@@H]5O)[C@@H]4[C@@]4(CO)O[C@@H]34)[C@@H]2OC(C)=O)cc1 returned YB-1 expression -0.16 and ROS inducer -4.
